From PubChem BioAssay
Sampled rows, rich in hits. Any-hit rate of the full collection: about 19%.
HT1080 IDH1KD tx: toxicity to HT-1080 IDH1 knockdown cells (counter line); HT-1080 IDH1 knockdown viability, ATP luminescence, 48 h; AID 686971; 360,000 tested, 2% active; Potency, µM (highest dose often 46.1 µM), hits mostly cytotoxic
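In this qHTS, HT-1080 cells depleted of IDH1 are exposed for 48 h at 37 °C to compound titrations. Toxicity is scored from CellTiter-Glo luminescence, with DMSO as full viability and medium alone as none.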
HT1080-NT tox: kills 2HG-producing HT-1080-NT fibrosarcoma cells; AID 686970; Potency, µM (titrated, usually from 46.1 µM), actives largely listed as cytotoxic; HT-1080-NT fibrosarcoma viability, CellTiter-Glo ATP luminescence, 48 h; 360,000 tested, 1.6% active;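 further: NT is the 2HG producing partner of a matched IDH1 knockdown line; nearly all actives have a fitted effect of over 55% in size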
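750 cells/well, RPMI + 5% FBS; 2 h settle, compound pin-transfer, 48 h at 37 degrees C. CellTiter-Glo 10 min RT, luminescence. Normalized to DMSO and media-only wells.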
TDP1 cell noCPT: qHTS for Inhibitors of human tyrosyl-DNA phosphodiesterase 1 (TDP1): qHTS in cells in absence of CPT | Potency, µM (highest dose often 46.2 µM), most hits filed as inhibitors | AID 686978, 2013 | DT40 Tdp1-/- hTDP1 cells, no CPT, ATP luminescence, 48 h | 420,000 tested, 15% active; further: nearly all actives have a fitted effect of over 55% in size
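DT40 Tdp1-/-;hTDP1 cells, no CPT (DMSO vehicle only), 400 cells/well; compounds pin-transferred; ≥48 hr, 37 °C; CellTiter-Glo 30 min RT dark, luminescence read.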
IL1B secr inh: inhibitors of inflammasome signaling (IL-1 beta secretion) | THP-1 LPS/ATP IL-1B secretion, AlphaLISA, 16 h; active compounds read low | AID 743279 | 360,000 tested, 4.7% active | activity change, % at 57.5 µM; in the data active means activity change below about -50%; inconclusive means mostly about -30% to -49%
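THP-1 cells pretreated 1 hr with compounds (up to 57.5 uM final), then stimulated with LPS (250 ng/mL final) plus ATP (1.25 mM final); secreted IL-1B measured by AlphaLISA after 16 hr, decreased signal indicating inhibition.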
TDP1 cell CPT: DT40-hTDP1 cell growth loss with CPT. chicken DT40 Tdp1-/-;hTDP1 cells + 20 nM CPT, ATP luminescence, 48 h. Potency, µM (highest dose often 46.2 µM), actives largely listed as inhibitors. 420,000 tested, 12% active. AID 686979; further: nearly all actives have a fitted effect of over 55% in size
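Chicken DT40 Tdp1-/- cells stably complemented with human TDP1 were seeded at 400 cells/well in medium containing 20 nM camptothecin, exposed to pin-transferred compounds, and grown at 37 °C for at least 48 hr. Viability was read as ATP luminescence.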
Hits are given with their value; [ ] = remark or other dose. Unless noted, the call rests on the fitted dose curve; in most records, active means well fitted curve in the direction sought with a large enough effect; inconclusive means small, poorly fitted or top-dose-only effect, or another doubt; inactive means no such curve, though single readings can be large; an effect the other way counts as inactive or inconclusive.

Screening C#CCSc1nnnn1-c1ccc(OCC)cc1 returned HT1080 IDH1KD tx inactive, HT1080-NT tox inactive, TDP1 cell noCPT inactive, IL1B secr inh inactive and TDP1 cell CPT inactive.
COc1cccc(C2(CC(=O)N3CCC(c4nc5ccccc5o4)CC3)CC(=O)N(C)C2=O)c1 (centres undefined) was read as TDP1 cell noCPT inactive and TDP1 cell CPT inactive.
COc1ccccc1C1CN(Cc2ccc(Sc3nncn3C)o2)Cc2ccccc2O1 (centres undefined) was read as TDP1 cell noCPT 16.4µM and TDP1 cell CPT inactive[9.04 µM].
`O=C(Cn1ncc2c3ccccc3n(Cc3ccccc3F)c2c1=O)NCCCN1CCCC1=O` gave HT1080 IDH1KD tx inactive, HT1080-NT tox inactive, TDP1 cell noCPT inactive, IL1B secr inh -52.7 and TDP1 cell CPT inconclusive.
For Cc1cccc(N(C)c2ncnc3onc(-c4ccc(F)cc4)c23)c1C the results were HT1080 IDH1KD tx inconclusive, HT1080-NT tox inconclusive, TDP1 cell noCPT 16µM, IL1B secr inh inactive and TDP1 cell CPT inconclusive.
For O=C(CSC1=Nc2ccccc2C2CC=NN12)Nc1ccc(F)cc1Cl (centres undefined) the results were HT1080 IDH1KD tx inactive, HT1080-NT tox inactive, TDP1 cell noCPT inconclusive, IL1B secr inh inactive and TDP1 cell CPT inconclusive.
Screening CC(C)n1cc(CN2CCC(C(=O)Nc3cccc(-c4cccc(Cl)c4)c3)CC2)cn1 returned HT1080 IDH1KD tx inconclusive, HT1080-NT tox 18.4µM, TDP1 cell noCPT inconclusive, IL1B secr inh inactive and TDP1 cell CPT inconclusive.
Screening COc1ccc2c(c1)CC1c3c(cc4c(c3-2)OCO4)CC[N+]1(C)[O-] (centres undefined) returned HT1080 IDH1KD tx inactive, HT1080-NT tox inactive, TDP1 cell noCPT inconclusive, IL1B secr inh inactive and TDP1 cell CPT inconclusive.
CC(C)N(Cc1ccccc1)C(=O)CCc1ccccc1 was read as HT1080 IDH1KD tx inactive, HT1080-NT tox inactive, TDP1 cell noCPT inconclusive, IL1B secr inh inactive and TDP1 cell CPT 15µM.
Screening Cc1ccc(NC(=O)CN2C(=O)COc3ccc(S(=O)(=O)NC4CCCC4)cc32)cc1Cl returned TDP1 cell noCPT inactive and TDP1 cell CPT inconclusive.
For CCN(CC(=O)Nc1ccccc1OC)C(=O)c1ccc(N(C)S(=O)(=O)c2ccc(C)cc2)cc1 the results were HT1080 IDH1KD tx inactive, HT1080-NT tox inactive, TDP1 cell noCPT 16µM, IL1B secr inh inactive and TDP1 cell CPT 15µM.
For CC(=O)Nc1cccc(NC(=O)CCN2C(=O)c3ccccc3S2(=O)=O)c1 the results were HT1080 IDH1KD tx inactive, HT1080-NT tox inactive, TDP1 cell noCPT inactive, IL1B secr inh inactive and TDP1 cell CPT inactive.
For Cn1cccc1C(=O)N1CCC2(CC1)CN(c1ccccn1)C2 the results were TDP1 cell noCPT inconclusive and TDP1 cell CPT inactive.
`O=C(CCN1C(=O)/C(=C/c2ccc(F)cc2)SC1=S)NC1C=CS(=O)(=O)C1` (centres undefined) gave HT1080 IDH1KD tx inactive, HT1080-NT tox inactive, TDP1 cell noCPT 13µM, IL1B secr inh inconclusive and TDP1 cell CPT 13µM.
Screening Nc1nc(N)c2[nH]cnc2n1 returned HT1080 IDH1KD tx inconclusive, HT1080-NT tox inconclusive, TDP1 cell noCPT 8.2µM, IL1B secr inh inactive and TDP1 cell CPT 6.51µM.
CC(=O)c1c(CSc2ccccc2)oc2ccc(O)c(CN(C)C)c12 was read as HT1080 IDH1KD tx inconclusive, HT1080-NT tox inconclusive, TDP1 cell noCPT inconclusive, IL1B secr inh -85 and TDP1 cell CPT 23µM.
`Cc1cc([N+](=O)[O-])nn1CC(=O)N/N=C/c1ccccc1Br` gave HT1080 IDH1KD tx inactive, HT1080-NT tox inactive, TDP1 cell noCPT inactive, IL1B secr inh inactive and TDP1 cell CPT inactive.
Screening Cc1ccc(NC(=O)CSc2nc3ccc(Nc4nc(N5CCOCC5)nc(N5CCOCC5)n4)cc3s2)cc1 returned HT1080 IDH1KD tx inactive, HT1080-NT tox inactive, TDP1 cell noCPT 18.4µM, IL1B secr inh inactive and TDP1 cell CPT inconclusive.
Screening COC(=O)c1ccc(C2NC(=O)c3c(sc(C)c3C)N2)cc1 (centres undefined) returned HT1080 IDH1KD tx inactive, HT1080-NT tox inactive, TDP1 cell noCPT inactive, IL1B secr inh inactive and TDP1 cell CPT inactive.
Screening CC(C)(C)CC(C)(C)N=C1Nc2ccc([N+](=O)[O-])cc2N[C@]12C[C@H]1CCCC(=O)N3CC[C@@H](C2)[C@@H]13 returned TDP1 cell noCPT 11µM and TDP1 cell CPT 18µM.
`Cc1ccc(S(=O)(=O)N(C)c2ccc3c(ncn3C)c2[N+](=O)[O-])cc1` gave HT1080 IDH1KD tx inactive, HT1080-NT tox inactive, TDP1 cell noCPT inconclusive, IL1B secr inh inactive and TDP1 cell CPT inactive.
`O=S(=O)(c1cccc2c(Cl)cccc12)N1CCCNCC1` gave TDP1 cell noCPT 5.8µM and TDP1 cell CPT 9.2µM.
For O=C(NCCCCc1ccccc1)c1cccc(NC(=O)C2CCCC2)c1 the results were HT1080 IDH1KD tx inactive, HT1080-NT tox inactive, TDP1 cell noCPT inconclusive, IL1B secr inh inconclusive and TDP1 cell CPT inconclusive.
For C[C@H]1CN([C@@H](C)CO)C(=O)c2cc(Br)cnc2O[C@@H]1CN(C)C(=O)CN(C)C the results were HT1080 IDH1KD tx inactive, HT1080-NT tox inactive, TDP1 cell noCPT inactive, IL1B secr inh inactive and TDP1 cell CPT inactive.
For CCOc1ccc(NC(=O)C2CCN(c3nnc(-n4c(C)ccc4C)s3)CC2)cc1 the results were TDP1 cell noCPT 13µM and TDP1 cell CPT 23µM.
`CCN1C(=O)c2ccccc2Sc2ccc(NC(=O)Nc3cc(C)cc(C)c3)cc21` gave TDP1 cell noCPT 6.5µM and TDP1 cell CPT 12µM.
For Cc1cccc(Cn2cc(C(=O)Nc3ccc(F)c(C(F)(F)F)c3)ccc2=O)c1 the results were TDP1 cell noCPT 15µM and TDP1 cell CPT 23µM.
`COc1ccc(-c2ccc3c(c2)c(Sc2ccccc2)c(-c2ccccc2)n3C)cn1` gave HT1080 IDH1KD tx inactive, HT1080-NT tox inactive, TDP1 cell noCPT inconclusive, IL1B secr inh inactive and TDP1 cell CPT inconclusive.
For Cc1ccc(NC(=O)C(CC(C)C)N2Cc3ccccc3C2=O)cc1F (centres undefined) the results were TDP1 cell noCPT inactive and TDP1 cell CPT inactive.
Screening CCCCc1ccc(NC(=O)N[C@H](C(=O)O)C(C)CC)cc1 (some centres undefined) returned HT1080 IDH1KD tx inactive, HT1080-NT tox inactive, TDP1 cell noCPT 10µM, IL1B secr inh inactive and TDP1 cell CPT inconclusive.
Screening CCCN1CCN(C(=O)c2cnn(-c3ncc4c(n3)-c3ccccc3CCC4)c2COC)CC1 returned TDP1 cell noCPT inactive and TDP1 cell CPT inactive[9.04 µM].
Screening Cc1nc2ccc(S(=O)(=O)CCC(=O)Nc3ccccc3C)cc2s1 returned TDP1 cell noCPT inactive and TDP1 cell CPT inactive.
